Assay results as given in PubChem BioAssay AID1745847 (National Center for Advancing Translational Sciences (NCATS), 2022).
Out of some 2,100 compounds screened, about 670 (32%) were called active. About 50% were inconclusive and are not listed. This is one part of the list. Values without a mark were called inactive. Calls come from the whole dose curve; as a rule, active = well fitted inhibition curve with a large enough effect; inconclusive = small, poorly fitted or top-dose-only effect; inactive = no such curve, though single readings can be large or run the other way.

assay: CMV-Luciferase Counterscreen for Inhibitors of ATXN expression; details: HEK-293 CMV-luciferase reporter, luminescence, 24 h; series mostly up to 57.5 µM; note: nearly all actives have a fitted effect of over 55% in size
% is set by controls: 0 for no effect and ±100 for the full control effect; potency is the fitted concentration of half-maximal effect.

| Compound | Potency | activity change, negative = inhibition |
| --- | --- | --- |
| O=C(C1CC(=O)N(c2ccc3c(c2)OCCO3)C1)N1CCN(c2ccccc2)CC1 (stereo not drawn) | – | -8.65% [at 11.4 µM] |
| O=c1cc(-c2ccccc2Cl)oc2c([N+](=O)[O-])c(O)cc(O)c12 | 1.26 µM (active) | – |
| Cc1ccc(/C=C2/SC(=S)N(CCCC(=O)Nc3cc([N+](=O)[O-])ccc3O)C2=O)cc1 | 28.2 µM (active) | – |
| CCCCSc1nc(C)cc(SCC(=O)N/N=C/c2cccc(OC)c2O)n1 | 1 µM (active) | – |
| O=C(/C=C/c1ccc(Cl)cc1)Nc1ccc(CN2CCOCC2)cc1 | 3.16 µM (active) | – |
| N#C/C(=C\Nc1ccc2cn[nH]c2c1)c1nc(-c2ccc(Cl)cc2)cs1 | – | 11% [at 11.4 µM] |
| COc1cc(C#Cc2c(-c3cncn3C)n(C)c3ccc(-c4cnc(OC)nc4)cc23)cc(OC)c1 | 3.55 µM (active) | – |
| CCN(CC)c1ccc(/C=N/NC(=O)Cc2cccs2)c(O)c1 | 2.82 µM (active) | – |
| O=C(COc1ccc(F)cc1)N/N=C/c1cccc2cccnc12 | 2.82 µM (active) | – |
| CC(=O)Oc1ccc(C23c4ccccc4C2(OC(C)=O)c2cc(OC(C)=O)ccc23)cc1 (stereo not drawn) | 25.1 µM (active) | – |
| Oc1c(CN2CCOCC2)cc(COCc2ccccc2)c2cccnc12 | 3.55 µM (active) | – |
| CC(=O)NC(c1cc(Cl)c2cccnc2c1O)C(C)C (stereo not drawn) | 0.794 µM (active) | – |
| Cc1ccccc1C(=O)N/N=C/c1ccc([N+](=O)[O-])s1 | 11.2 µM (active) | – |
| O=C(Nc1ccc(Br)cc1)c1cccc(OC(=S)N2CCOCC2)c1 | 2 µM (active) | – |
| COc1cccc(/C=N/NC(=O)c2c(C)nc3ccc(Cl)cn23)c1O | 1.41 µM (active) | – |
| COc1cc(C#Cc2c(-c3cncn3C)n(C)c3ccc(-c4cnc(N5CCOCC5)nc4)cc23)cc(OC)c1 | – | -19.7% [at 11.4 µM] |
| O=C(CCN1CCN(c2ccccc2)CC1)N/N=C/c1ccccc1O | 0.501 µM (active) | – |
| CC1Cc2cc(-c3csc(NC(=O)Cc4cccs4)n3)ccc2N1S(C)(=O)=O (stereo not drawn) | 1.41 µM (active) | – |
| COc1cc(OC)cc(-c2cc3nc(C)c(CCC(=O)O)c(C)n3n2)c1 | 1 µM (active) | – |
| CCCCC(=O)N(CCOC)c1nnc(-c2ccccc2C)s1 | inactive | – |
| NCCCCCc1nnc(SCc2ccccc2Cl)o1 | – | -36.5% [at 11.4 µM] |
| O=c1c2ccccc2sc2c(CO)ccc(NCCN3CCCCC3)c12 | 22.4 µM (active) | – |
| O=C(/C=C\c1ccco1)Nc1nc(-c2ccc3ccccc3c2)cs1 | 3.16 µM (active) | – |

| Compound | Potency | activity change, negative = inhibition |
| --- | --- | --- |
| CCC(=O)OCCNc1cc(Sc2nc3ccccc3[nH]2)c2nonc2c1[N+](=O)[O-] | – | -17% [at 11.4 µM] |
| CC(C)c1cccc(C(C)C)c1Nc1cn[nH]c1 | – | -9.58% [at 11.4 µM] |
| CCC(=O)NC(c1ccc(C)cc1)c1cc([N+](=O)[O-])c2cccnc2c1O (stereo not drawn) | 7.08 µM (active) | – |
| O=C(N/N=C/c1cc(Br)cc(Br)c1O)c1ccncc1 | 3.98 µM (active) | – |
| Cc1cc(C)c(C(=O)/C=C/c2ccc(C(C)C)cc2)c(=O)[nH]1 | 8.91 µM (active) | – |
| O=S(=O)(c1ccccc1)N1CCN(c2ccnc3cc(Cl)ccc23)CC1 | 22.4 µM (active) | – |
| CCCC(=O)NC(c1ccc(OC)cc1)c1ccc2cccnc2c1O (stereo not drawn) | 3.16 µM (active) | – |
| COc1ccc(/C=C/C(=O)Nc2ccc(C)c(S(=O)(=O)N3CCOCC3)c2)cc1 | 10 µM (active) | – |
| CC1CC(C)CN(CCCNC(=O)c2cc3c(s2)-c2ccccc2OC3)C1 (stereo not drawn) | – | -23% [at 11.4 µM] |
| Cc1ccccc1N=Nc1ccc(O)c2ncccc12 | 1.41 µM (active) | – |
| Cc1ccc(NC(=O)CSc2ccc(Br)cc2)cc1S(=O)(=O)N1CCOCC1 | 22.4 µM (active) | – |
| Cc1ccc(Nc2c(-c3ccccn3)nc3cccc(C)n23)cc1 | 3.55 µM (active) | – |
| O=C(O)CCn1cc(/C=C/C(=O)c2ccc(Cl)cc2)c(-c2ccc(Br)cc2)n1 | 10 µM (active) | – |
| NNC(=O)c1nc(-c2ccccc2)cc(-c2ccccc2)n1 | inactive | – |
| CC(C(=O)c1ccc(-c2ccccc2)cc1)[n+]1cccc(NC(=O)c2ccccc2)c1 (stereo not drawn) | – | -21.8% [at 11.4 µM] |
| Cc1cc(O)c(C(C)C)cc1N=Cc1ccccc1[N+](=O)[O-] | inactive | – |
| CC1(C)c2[nH]c3ccccc3c2C[C@H]2C(=O)N(Cc3cccc(F)c3)C(=O)N21 | 20 µM (active) | – |
| O=C(c1cccc(Cl)c1)c1nn(-c2ccccc2)c(=O)cc1C(F)(F)F | 25.1 µM (active) | – |
| C(=N\Nc1ccc2nncn2n1)/c1ccccn1 | 17.8 µM (active) | – |
| CCN(CC)CCNC(=O)c1ccc(NC(=O)c2ccccc2-c2ccc(C(F)(F)F)cc2)cc1 | inactive | – |
| CO[C@@]12[C@@H]3N[C@@H]3CN1C1=C(C(=O)C(N)=C(C)C1=O)[C@@H]2COC(N)=O | – | 10.2% [at 11.4 µM] |
| Cc1cccc(NC2=Nc3ccccc3N3C2=Nc2c(c(C)nn2-c2ccccc2)C3c2ccc(O)c(O)c2)c1 (stereo not drawn) | – | -12.9% [at 11.4 µM] |
| CC1CCCN(c2ncnc3c2cnn3-c2ccc(Cl)cc2)C1 (stereo not drawn) | 22.4 µM (active) | – |

| Compound | Potency | activity change, negative = inhibition |
| --- | --- | --- |
| Oc1ccc(N2CCN(c3ccnc4cc(Cl)ccc34)CC2)cc1 | 11.2 µM (active) | – |
| CC(C)[C@H](CO)Nc1nc(NCc2ccc(S(N)(=O)=O)cc2)c2ncn(C(C)C)c2n1 | – | 41.8% [at 11.4 µM] |
| O=C(CN(c1cccc(Br)c1)S(=O)(=O)c1ccccc1)N/N=C/c1cc([N+](=O)[O-])ccc1O | 10 µM (active) | – |
| Cc1ccc(C(=O)N/N=C/c2nc3ccccc3n2C)cc1 | inactive | – |
| CCC(C)(C)c1ccc(Oc2ccc(N)cc2)cc1 | 2 µM (active) | – |
| O=c1cc(Nc2ccc3c(c2)OCCO3)[nH]c(=O)n1-c1ccc(Br)cc1 | inactive | – |
| O=C(N/N=C/c1sc(N2CCOCC2)nc1-c1ccccc1)c1ccccc1O | 12.6 µM (active) | – |
| Cc1ccc(NS(=O)(=O)c2ccc(NC(=O)C(C)Sc3ccc(Cl)cc3)cc2)c(C)c1 (stereo not drawn) | 25.1 µM (active) | – |
| CCC1(O)C(=O)OCc2c1cc1n(c2=O)Cc2cc3cc(O)ccc3nc2-1 (stereo not drawn) | 0.891 µM (active) | – |
| CC(=O)Nc1cc(-c2ccc(C(=O)NC3CC3)cc2)cn2c(-c3cccc(C(C)=O)c3)cnc12 | inactive | – |
| CCN1CCN(C(c2ccc(C(F)(F)F)cc2)c2ccc3cccnc3c2O)CC1 (stereo not drawn) | 14.1 µM (active) | – |
| NC(=O)CC(NC(=O)Cc1ccc(Br)cc1)c1ccc(NC2CCCC2)c([N+](=O)[O-])c1 (stereo not drawn) | 3.16 µM (active) | – |
| O=C(Nc1nc(-c2ccc(S(=O)(=O)N3CCOCC3)cc2)cs1)c1ccccc1 | 1.12 µM (active) | – |
| CC(=O)c1ccc(NC(=O)COC(=O)c2c3c(nc4ccccc24)/C(=C\c2cccs2)CCC3)cc1 | 17.8 µM (active) | – |
| C/C(=N\NC(=O)C(C)n1nc(C)c([N+](=O)[O-])c1C)c1ccccc1O (stereo not drawn) | 2.51 µM (active) | – |
| Cc1ccc2c(c1)-c1c(cnn1CC(=O)N1CCCN(Cc3ccccc3F)C1)CO2 | – | -25.8% [at 11.4 µM] |
| O=C(N/N=C/c1cc(Br)ccc1O)C(c1ccncc1)N1CCOCC1 (stereo not drawn) | 10 µM (active) | – |
| Cc1cc(C(=O)CN2C(=O)c3ccccc3S2(=O)=O)c(C)n1CC1CCCO1 (stereo not drawn) | 0.501 µM (active) | – |
| COc1ccc(/C(C)=N/NC(=O)c2cccc(S(=O)(=O)N3CCCC3)c2)c(O)c1 | 3.98 µM (active) | – |
| O=C(/C=C/c1ccccc1)c1cc(Br)ccc(=O)c1O | inactive | – |
| CCOC(=O)c1c(-c2ccccc2)oc2cc(CN(C)C)c(O)c(CN(C)C)c12 | 8.91 µM (active) | – |
| Cc1ccc(C(=O)N/C(=C\c2ccc(-c3ccc(Cl)cc3)o2)C(=O)NCCCN(C)C)cc1 | inactive | – |
